# Assay: HepG2 liver cancer cell viability effects, profiling panel, resazurin fluorescence, 24 h, PK04 Diversity Set (AID 1172); further: test concentration not given here
# Settings: higher = more signal
row,SMILES,z-score
1,CN1CCC(CCCO)=CC1c1cccs1 (stereo unspecified),-0.34
2,CCCCCN1CC=CC23O[C@@H]4C=CCOC(=O)[C@@H]4[C@H]2C(=O)N(C(C)CO)[C@@H]3C1=O (stereo partly specified),0.0677
3,Cc1ccc(S[C@]2(C(=O)NCC(C)C)CC(=O)N(Cc3cc(C(F)(F)F)cc(C(F)(F)F)c3)[C@@H]2c2ccc(CO)cc2)cc1,-0.0834
4,CC1CC/C=C\[C@H]2OC34C=CCN(Cn5nnc6ccccc65)C(=O)[C@H]3N(CCCCCO)C(=O)[C@@H]4C2C(=O)O1 (stereo partly specified),0.786
5,COc1ccc([Si](C)(C)[C@@H]2[C@@H](CCO)O[C@]3(C(=O)N(Cc4cccc(N5CCOC5=O)c4)c4ccccc43)[C@H]2C)cc1,-1.09
6,CCCCN1CC=CC23O[C@@H]4C=CCCOC(=O)C4[C@H]2C(=O)N(CCCCCO)[C@@H]3C1=O (stereo partly specified),-0.462
7,COc1ccc(CCNC(=O)[C@@]2(C)c3ccccc3C(=O)N(c3ccc(C)cn3)[C@H]2c2ccc(CO)cc2)cc1,0.437
8,COC(=O)[C@@]1(Cc2ccc(OC)cc2)[C@H]2c3cc(C(=O)N4CCCC4)n(Cc4nc5ccccc5[nH]4)c3C[C@H]2CN1C(=O)c1ccccc1,0.0719
9,[N-]=[N+]=NCc1ccccc1[C@@H]1OC(c2ccc(OCCCO)cc2)=N[C@]1(CCS(=O)(=O)c1ccccc1)C(=O)N1CCOCC1,-0.0512
10,CCOC(=O)C1=CC[C@H]2C(=O)N(c3ccccc3)C(=O)[C@@H]12,0.119
11,COC(=O)[C@@]1(Cc2ccc(F)cc2)[C@H]2c3cc(C(=O)N(C)C)n(Cc4ccc(C)o4)c3C[C@H]2CN1C(=O)c1ccccc1,-0.0869
